Results as given in the supplement of paper PMC10849652.
The full data set covers some 8,800 targets. This sample favours those with a hit. About 0.5% of all pairs of compound and target were hits. A number with no mark means an inactive call.

Experiments:
Assay in all cases: log2 fold change, soluble protein after heating vs DMSO (PISA); higher = thermal stabilisation; K562 lysate, 10 uM; active = over 0.2 and 3.5 SD of the protein, either way, in both replicates (recomputed)
vemurafenib = compound: CCCS(=O)(=O)Nc1ccc(F)c(C(=O)c2c[nH]c3ncc(-c4ccc(Cl)cc4)cc23)c1F [vemurafenib]
Outline: (§1)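 Soluble protein was defined as the supernatant remaining after 21,000xg for 90 min, following pooling of heated aliquots and adjustment to 0.5% NP-40 at 4°C. Before that, crude K562 extract at 1 mg/mL protein in PBS pH 7.4 with 1 mM MgCl2 was treated with 10 μM compound for 30 min and heated for 3 min across 48°C-58°C. Quantification used TMTpro 16plex LC-MS/MS with channel sums equalised, and values are log-two fold changes in thermal stability relative to solvent controls from duplicates.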

[1] = compound: CCCS(=O)(=O)Nc1ccc(F)c(C(=O)c2c[nH]c3ncc(Cl)cc23)c1F
Outline: as §1

barasertib = compound: CCN(CCCOc1ccc2c(Nc3cc(CC(=O)Nc4cccc(F)c4)[nH]n3)ncnc2c1)CCOP(=O)(O)O [barasertib]
Outline: as §1

[2] = compound: CC[C@@H]1C(=O)N(C)c2cnc(Nc3ccc(C(=O)NC4CCN(C)CC4)cc3OC)nc2N1C1CCCC1
Outline: as §1

volasertib = compound: CC[C@@H]1C(=O)N(C)c2cnc(Nc3ccc(C(=O)N[C@H]4CC[C@H](N5CCN(CC6CC6)CC5)CC4)cc3OC)nc2N1C(C)C [volasertib]
Outline: as §1

[3] = compound: CCn1c(C(=O)N(C2CC2)C2CC2)cc2c3c(ncn3C)c(Nc3cc(C)n(C)n3)nc21
Outline: as §1

[4] = compound: CCn1cc(-c2ccnc3[nH]c(-c4cccc(CN(C)C)c4)cc23)c(-c2ccc(NC(=O)N(C)C)cc2)n1
Outline: as §1

[5] = compound: CN1CCC(CNc2ccc3ncc(-c4cccc(OC(F)(F)F)c4)n3n2)CC1
Outline: as §1

saracatinib = compound: CN1CCN(CCOc2cc(OC3CCOCC3)c3c(Nc4c(Cl)ccc5c4OCO5)ncnc3c2)CC1 [saracatinib]
Outline: as §1

sotrastaurin = compound: CN1CCN(c2nc(C3=C(c4c[nH]c5ccccc45)C(=O)NC3=O)c3ccccc3n2)CC1 [sotrastaurin]
Outline: as §1

alvocidib = compound: CN1CC[C@H](c2c(O)cc(O)c3c(=O)cc(-c4ccccc4Cl)oc23)[C@H](O)C1 [alvocidib]
Outline: as §1

Tubastatin A = compound: CN1CCc2c(c3ccccc3n2Cc2ccc(C(=O)NO)cc2)C1 [Tubastatin A]
Outline: as §1

[6] = compound: CNC(=O)C1=CC=CC=C1NC2=NC(=NC=C2Cl)NC3=C(C=C(C=C3)N4CCOCC4)OC
Outline: as §1

defactinib = compound: CNC(=O)c1ccc(Nc2ncc(C(F)(F)F)c(NCc3nccnc3N(C)S(C)(=O)=O)n2)cc1 [defactinib]
Outline: as §1

[7] = compound: CNc1nc(-c2ccc3c(N)n[nH]c3c2)cc(N2C[C@@H](C(=O)NC3CCCCC3)CC[C@H]2C)n1
Outline: as §1

encorafenib = compound: COC(=O)N[C@@H](C)CNc1nccc(-c2cn(C(C)C)nc2-c2cc(Cl)cc(NS(C)(=O)=O)c2F)n1 [encorafenib]
Outline: as §1

[8] = compound: COC(=O)[C@H](CCSC)NC(=O)C1=C(C=C(C=C1)NC[C@H](CS)N)C2=CC=CC=C2
Outline: as §1

alisertib = compound: COc1cc(Nc2ncc3c(n2)-c2ccc(Cl)cc2C(c2c(F)cccc2OC)=NC3)ccc1C(=O)O [alisertib]
Outline: as §1

[9] = compound: COc1cc2nc(-c3cc(F)ccc3O)nc(N[C@@H]3CNC[C@H]3C(C)(C)O)c2cc1OC
Outline: as §1

gefitinib = compound: COc1cc2ncnc(Nc3ccc(F)c(Cl)c3)c2cc1OCCCN1CCOCC1 [gefitinib]
Outline: as §1

UniProt O95248, sequence (O95248 whole entry, looked up): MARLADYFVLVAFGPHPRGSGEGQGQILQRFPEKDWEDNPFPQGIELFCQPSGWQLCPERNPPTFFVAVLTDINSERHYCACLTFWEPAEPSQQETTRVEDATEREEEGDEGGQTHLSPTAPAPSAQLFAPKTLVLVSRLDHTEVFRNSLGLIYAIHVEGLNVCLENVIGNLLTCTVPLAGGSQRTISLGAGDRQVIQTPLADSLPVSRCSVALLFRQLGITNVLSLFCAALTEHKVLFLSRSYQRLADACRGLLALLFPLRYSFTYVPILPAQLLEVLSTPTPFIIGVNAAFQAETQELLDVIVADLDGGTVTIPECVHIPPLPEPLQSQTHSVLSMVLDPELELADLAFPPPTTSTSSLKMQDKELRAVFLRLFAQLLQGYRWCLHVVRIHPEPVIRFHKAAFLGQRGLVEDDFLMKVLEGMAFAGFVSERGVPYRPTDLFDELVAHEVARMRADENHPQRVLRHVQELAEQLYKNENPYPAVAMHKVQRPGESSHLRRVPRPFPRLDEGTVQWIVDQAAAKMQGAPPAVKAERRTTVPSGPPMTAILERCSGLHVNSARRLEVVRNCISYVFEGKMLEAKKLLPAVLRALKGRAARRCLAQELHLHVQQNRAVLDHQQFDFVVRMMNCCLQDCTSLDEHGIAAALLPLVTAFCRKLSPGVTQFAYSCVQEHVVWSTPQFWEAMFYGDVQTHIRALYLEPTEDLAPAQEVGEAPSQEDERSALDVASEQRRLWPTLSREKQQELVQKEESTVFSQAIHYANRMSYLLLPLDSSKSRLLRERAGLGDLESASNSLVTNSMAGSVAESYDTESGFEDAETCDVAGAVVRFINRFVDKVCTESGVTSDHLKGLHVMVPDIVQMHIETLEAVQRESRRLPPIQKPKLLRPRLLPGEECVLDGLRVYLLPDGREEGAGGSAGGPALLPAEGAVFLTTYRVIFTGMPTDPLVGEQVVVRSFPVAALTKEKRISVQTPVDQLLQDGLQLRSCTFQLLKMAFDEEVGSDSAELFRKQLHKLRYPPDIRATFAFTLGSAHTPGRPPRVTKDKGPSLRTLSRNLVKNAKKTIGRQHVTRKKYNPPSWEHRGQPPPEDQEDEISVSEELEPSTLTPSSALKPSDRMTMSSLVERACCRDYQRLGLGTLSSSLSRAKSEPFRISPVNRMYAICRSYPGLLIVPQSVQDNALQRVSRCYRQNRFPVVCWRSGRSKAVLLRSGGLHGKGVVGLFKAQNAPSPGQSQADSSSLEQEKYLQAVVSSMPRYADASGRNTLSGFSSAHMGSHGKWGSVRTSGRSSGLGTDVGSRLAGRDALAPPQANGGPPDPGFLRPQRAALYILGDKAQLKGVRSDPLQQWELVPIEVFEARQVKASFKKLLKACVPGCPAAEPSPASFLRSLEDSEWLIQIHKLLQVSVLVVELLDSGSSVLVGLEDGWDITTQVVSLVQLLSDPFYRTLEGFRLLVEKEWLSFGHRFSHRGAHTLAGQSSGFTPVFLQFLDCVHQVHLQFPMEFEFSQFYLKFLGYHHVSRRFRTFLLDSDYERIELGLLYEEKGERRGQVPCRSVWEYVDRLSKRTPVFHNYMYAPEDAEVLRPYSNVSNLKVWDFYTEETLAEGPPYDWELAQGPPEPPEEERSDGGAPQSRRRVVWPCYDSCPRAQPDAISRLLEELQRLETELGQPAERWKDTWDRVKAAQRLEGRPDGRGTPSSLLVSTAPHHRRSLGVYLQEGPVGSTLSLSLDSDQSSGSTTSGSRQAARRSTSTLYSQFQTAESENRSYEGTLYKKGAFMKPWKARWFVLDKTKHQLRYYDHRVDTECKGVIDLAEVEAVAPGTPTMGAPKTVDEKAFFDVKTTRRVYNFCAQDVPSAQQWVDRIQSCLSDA
UniProt P51159, sequence (P51159 whole entry, looked up): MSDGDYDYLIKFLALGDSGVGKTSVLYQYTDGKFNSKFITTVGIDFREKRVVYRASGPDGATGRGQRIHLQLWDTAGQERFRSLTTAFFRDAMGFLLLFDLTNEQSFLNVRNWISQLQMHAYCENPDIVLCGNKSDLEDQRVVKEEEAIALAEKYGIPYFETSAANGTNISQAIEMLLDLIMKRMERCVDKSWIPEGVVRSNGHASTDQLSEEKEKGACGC
UniProt P47736, sequence (P47736 whole entry, looked up): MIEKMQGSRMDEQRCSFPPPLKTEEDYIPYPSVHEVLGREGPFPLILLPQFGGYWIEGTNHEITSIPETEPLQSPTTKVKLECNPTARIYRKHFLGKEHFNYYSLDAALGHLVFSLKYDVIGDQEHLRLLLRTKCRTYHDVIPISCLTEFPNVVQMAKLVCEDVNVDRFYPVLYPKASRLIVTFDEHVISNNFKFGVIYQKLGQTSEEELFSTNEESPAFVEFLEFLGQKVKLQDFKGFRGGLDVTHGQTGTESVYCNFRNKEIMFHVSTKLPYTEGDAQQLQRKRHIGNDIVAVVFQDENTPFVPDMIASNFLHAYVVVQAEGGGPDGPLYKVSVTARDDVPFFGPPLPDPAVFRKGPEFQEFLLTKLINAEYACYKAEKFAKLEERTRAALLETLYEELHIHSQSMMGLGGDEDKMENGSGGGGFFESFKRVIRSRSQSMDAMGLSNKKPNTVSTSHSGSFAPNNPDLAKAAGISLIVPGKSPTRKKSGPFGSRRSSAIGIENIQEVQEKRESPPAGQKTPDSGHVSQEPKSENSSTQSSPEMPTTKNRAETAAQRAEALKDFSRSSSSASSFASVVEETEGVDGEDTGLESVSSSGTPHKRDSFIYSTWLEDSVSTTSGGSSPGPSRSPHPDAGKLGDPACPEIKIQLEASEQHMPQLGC
UniProt P60059, sequence (P60059 whole entry, looked up): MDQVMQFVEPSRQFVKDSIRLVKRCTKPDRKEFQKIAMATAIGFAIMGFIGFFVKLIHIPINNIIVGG
UniProt Q9UL25, sequence (Q9UL25 whole entry, looked up): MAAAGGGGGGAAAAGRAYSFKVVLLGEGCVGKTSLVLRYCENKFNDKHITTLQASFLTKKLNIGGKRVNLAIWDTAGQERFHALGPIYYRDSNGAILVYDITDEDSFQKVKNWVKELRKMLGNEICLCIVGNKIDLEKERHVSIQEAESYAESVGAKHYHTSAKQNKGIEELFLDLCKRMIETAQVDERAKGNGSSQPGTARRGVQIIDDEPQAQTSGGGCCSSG
UniProt Q8NBX0, sequence (Q8NBX0 whole entry, looked up): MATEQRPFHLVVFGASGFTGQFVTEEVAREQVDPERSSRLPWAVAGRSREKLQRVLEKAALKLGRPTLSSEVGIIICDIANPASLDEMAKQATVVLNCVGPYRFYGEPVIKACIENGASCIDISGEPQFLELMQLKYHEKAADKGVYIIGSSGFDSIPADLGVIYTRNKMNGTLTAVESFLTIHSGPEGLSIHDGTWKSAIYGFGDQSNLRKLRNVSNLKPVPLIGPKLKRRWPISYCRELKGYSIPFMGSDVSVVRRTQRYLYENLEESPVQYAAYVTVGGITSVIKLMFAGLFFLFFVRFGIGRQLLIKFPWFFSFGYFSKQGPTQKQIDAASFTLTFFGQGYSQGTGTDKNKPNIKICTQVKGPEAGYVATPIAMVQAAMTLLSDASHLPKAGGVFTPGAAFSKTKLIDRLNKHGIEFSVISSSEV
UniProt Q9P0P0, sequence (Q9P0P0 whole entry, looked up): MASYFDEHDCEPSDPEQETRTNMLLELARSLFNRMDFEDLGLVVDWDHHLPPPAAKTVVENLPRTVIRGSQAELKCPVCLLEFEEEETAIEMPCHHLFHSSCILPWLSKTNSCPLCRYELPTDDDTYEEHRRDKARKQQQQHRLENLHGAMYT
UniProt Q9H7N4, sequence (Q9H7N4 whole entry, looked up): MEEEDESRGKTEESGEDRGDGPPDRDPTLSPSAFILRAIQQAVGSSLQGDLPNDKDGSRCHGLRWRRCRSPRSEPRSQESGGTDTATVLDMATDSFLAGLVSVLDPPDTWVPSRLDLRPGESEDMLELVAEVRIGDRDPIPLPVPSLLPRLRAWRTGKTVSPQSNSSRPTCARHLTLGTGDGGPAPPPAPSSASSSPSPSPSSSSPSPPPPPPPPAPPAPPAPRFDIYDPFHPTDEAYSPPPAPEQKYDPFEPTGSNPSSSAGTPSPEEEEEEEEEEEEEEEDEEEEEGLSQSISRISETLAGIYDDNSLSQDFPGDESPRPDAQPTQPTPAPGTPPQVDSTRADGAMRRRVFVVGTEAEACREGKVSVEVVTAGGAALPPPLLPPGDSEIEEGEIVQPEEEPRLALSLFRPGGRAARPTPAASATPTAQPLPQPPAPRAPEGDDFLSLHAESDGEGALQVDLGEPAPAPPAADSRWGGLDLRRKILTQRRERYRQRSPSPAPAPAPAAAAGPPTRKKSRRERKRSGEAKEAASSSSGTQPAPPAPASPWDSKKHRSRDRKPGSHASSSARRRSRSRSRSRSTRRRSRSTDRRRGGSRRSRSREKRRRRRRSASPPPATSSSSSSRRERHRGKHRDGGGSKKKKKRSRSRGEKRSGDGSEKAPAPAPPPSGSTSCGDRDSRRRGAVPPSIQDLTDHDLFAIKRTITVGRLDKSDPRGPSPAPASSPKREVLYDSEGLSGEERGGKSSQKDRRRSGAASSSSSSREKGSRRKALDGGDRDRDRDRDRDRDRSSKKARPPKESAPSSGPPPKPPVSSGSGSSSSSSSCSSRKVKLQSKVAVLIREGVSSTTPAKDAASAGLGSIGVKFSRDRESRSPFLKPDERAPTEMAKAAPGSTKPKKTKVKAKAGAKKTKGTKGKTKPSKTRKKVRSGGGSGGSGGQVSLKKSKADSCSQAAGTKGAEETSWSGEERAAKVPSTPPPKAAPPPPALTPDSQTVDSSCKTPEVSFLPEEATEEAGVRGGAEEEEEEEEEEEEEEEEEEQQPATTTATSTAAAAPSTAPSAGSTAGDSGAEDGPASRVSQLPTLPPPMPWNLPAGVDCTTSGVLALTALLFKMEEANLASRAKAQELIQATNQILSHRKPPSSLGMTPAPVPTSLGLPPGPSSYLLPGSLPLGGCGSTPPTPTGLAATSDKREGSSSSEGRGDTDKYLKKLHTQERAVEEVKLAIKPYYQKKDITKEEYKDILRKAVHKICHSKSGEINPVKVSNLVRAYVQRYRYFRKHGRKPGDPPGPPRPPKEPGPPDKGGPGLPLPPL

Row | Target | log2 fold change (vemurafenib) | log2 fold change [1] | log2 fold change (barasertib) | log2 fold change [2] | log2 fold change (volasertib) | log2 fold change [3] | log2 fold change [4] | log2 fold change [5] | log2 fold change (saracatinib) | log2 fold change (sotrastaurin) | log2 fold change (alvocidib) | log2 fold change (Tubastatin A) | log2 fold change [6] | log2 fold change (defactinib) | log2 fold change [7] | log2 fold change (encorafenib) | log2 fold change [8] | log2 fold change (alisertib) | log2 fold change [9] | log2 fold change (gefitinib)
1 | RAB8B (UniProt Q92930) | -0.137 | 0 | -0.036 | 0.028 | -0.036 | 0.007 | 0.252 | -0.142 | 0.08 | -0.024 | 0.037 | 0.034 | -0.011 | -0.016 | -0.026 | -0.002 | -0.045 | 0.016 | 0.015 | 0.115
2 | RPS6KA1 (UniProt Q15418) | -0.037 | -0.004 | -0.006 | 0.037 | 0.029 | 0.019 | -0.004 | 0.116 | 0.101 | 0.103 | 0.447 (active) | -0.194 | 0.758 (active) | 0.236 | -0.007 | -0.121 | -0.002 | 0.012 | 0.165 | -0.007
3 | RNF181 (UniProt Q9P0P0) | -0.06 | 0.025 | 0.179 | -0.036 | 0.004 | 0.018 | -0.013 | -0.035 | -0.03 | -0.02 | 0 | 0.021 | 0.037 | 0.044 | -0.008 | 0.029 | -0.201 | -0.011 | -0.004 | -0.083
4 | SERINC3 (UniProt Q13530) | 0.05 | 0.074 | -0.02 | 0.039 | 0.066 | -0.05 | -0.443 (active) | 0.224 | 0.052 | 0.081 | -0.074 | -0.008 | 0.057 | -0.091 | 0.065 | 0.023 | -0.109 | -0.047 | 0.055 | 0.014
5 | RAB27A (UniProt P51159) | -0.037 | -0.024 | 0.012 | -0.056 | -0.082 | 0.034 | 0.679 (active) | -0.048 | 0.021 | 0.001 | 0.087 | -0.083 | 0.047 | -0.001 | -0.131 | 0.027 | 0.016 | -0.004 | 0.041 | 0.068
6 | RPL27 (UniProt P61353) | -0.022 | -0.002 | 0.011 | -0.001 | -0.008 | -0.001 | 0.572 (active) | -0.079 | 0.019 | -0.015 | 0.049 | 0.009 | -0.015 | 0.006 | 0.056 | -0.015 | 0.012 | 0.006 | 0.006 | -0.023
7 | RAB21 (UniProt Q9UL25) | -0.038 | -0.005 | 0.041 | 0.005 | -0.006 | 0.008 | 0.262 (active) | -0.06 | 0.029 | -0.021 | 0.069 | 0.034 | 0.048 | -0.025 | 0.026 | 0.005 | -0.072 | 0.015 | 0.013 | 0.003
8 | RMC1 (UniProt Q96DM3) | 0.009 | 0.029 | 0.003 | 0.028 | -0.044 | -0.02 | 0 | 0.024 | 0.018 | -0.015 | -0.041 | -0.019 | 0.019 | 0.049 | -0.019 | 0.012 | -0.023 | 0 | -0.001 | 0.005
9 | RAP1GAP isoform 4 (UniProt P47736) | 0.009 | 0.055 | 0.008 | 0.044 | -0.075 | 0.003 | -0.038 | 0.02 | 0.06 | 0.029 | 0.01 | -0.138 | 0.06 | 0.012 | -0.027 | 0.022 | 0.01 | 0.024 | 0.008 | 0.026
10 | RAC2 (UniProt P15153) | 0.028 | 0.034 | 0.054 | 0.049 | -0.071 | -0.001 | -0.011 | 0.008 | 0.045 | -0.058 | 0.047 | -0.086 | 0.082 | 0.007 | 0.06 | -0.022 | -0.001 | 0.051 | 0.056 | 0.016
11 | RAB3IL1 (UniProt E9PK89) | -0.154 | 0.031 | -0.001 | -0.079 | 0.031 | -0.054 | 0.026 | -0.047 | -0.043 | -0.013 | -0.008 | -0.025 | 0.023 | 0.123 | 0.005 | 0.047 | 0.024 | 0.032 | -0.07 | 0
12 | SCCPDH (UniProt Q8NBX0) | -0.013 | -0.054 | 0.118 | 0.128 | 0.055 | -0.107 | -0.12 | 0.233 | -0.092 | 0.094 | -0.051 | 0.044 | 0.05 | 0.028 | 0.333 | -0.076 | 0.129 | -0.011 | 0.005 | -0.063
13 | SBF1 isoform 4 (UniProt O95248) | 0.118 | 0.012 | 0.033 | 0.071 | -0.111 | 0.014 | -0.107 | 0.029 | 0.062 | 0 | 0.005 | 0.074 | -0.054 | 0.022 | -0.099 | -0.004 | -0.009 | 0.238 | 0.008 | 0.062
14 | RINT1 (UniProt Q6NUQ1) | 0.065 | 0.022 | 0.095 | -0.055 | -0.113 | 0.088 | -0.048 | -0.044 | 0.095 | 0.058 | 0.041 | -0.083 | 0.011 | 0.047 | -0.072 | 0.01 | -0.017 | -0.086 | 0.065 | 0.035
15 | SCAF1 (UniProt Q9H7N4) | 0.027 | 0.093 | 0.079 | 0.089 | -0.114 | 0.05 | -0.041 | 0.008 | 0.009 | -0.029 | 0.054 | 0.034 | -0.051 | 0.046 | 0.051 | -0.028 | -0.066 | 0.128 | -0.02 | 0.129
16 | SEC61G (UniProt P60059) | 0.015 | -0.079 | 0.175 | 0.159 | 0.033 | -0.067 | -0.118 | 0.405 | -0.276 | -0.184 | -0.107 | 0.063 | 0.09 | 0.045 | 0.137 | -0.02 | 0.067 | 0.053 | 0.009 | 0.036
